This note sets out measurements from PubChem BioAssay (NCI).

This is part of a sample that, as a whole, favours compounds with a hit. Of some 83,000 tested, about 20% had one in any assay.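 Each cell line was grown in a 96-well plate and treated with one concentration of compound for 48 hours. Values below 10 were considered active.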 Unmarked numbers belong to inactive results. The source made the active and inactive calls.

The subject of this assay is OVCAR-8 ovarian. Description: NCI-60 one-dose screen, 48 h (100 = growth as untreated, 0 = no growth, -100 = all killed). The settings on record: 10 µM unless noted. As to the method:
Growth inhibition of the OVCAR-8 human tumor cell line is measured as a screen for anti-cancer activity. Cells are grown in 96 well plates and exposed to the test compound for 48 hours. Compounds are tested at a single concentration, which is 10^-5 M for most compounds. The reported endpoint is percent growth (GI% or GIPRCNT), where numbers from 0 - 100% represent growth inhibition, and numbers from -100% - 0 represent cell death. For example, a value of 40 represents 60% growth inhibition. A value of 0 means no net growth occurred over the course of the experiment. A value of -40 indicates 40% of cells at the beginning of the experiment died by the end of the experiment. A value of -100 means all cells are dead at the end of the experiment.
NCI-60 Human Tumor Cell Lines Screen was performed using the standard one-dose NCI protocol, which is described in more detail at https://dtp.cancer.gov/discovery_development/nci-60/default.htm.
Compounds with GIPRCNT values below 10 were considered active. Activity score was based on GIPRCNT using the following formula: […]
Score is 0 for GIPRCNT values of 100 or above, 50 for GIPRCNT values of 0, and 100 for GIPRCNT values of -100.
Regarding `Nc1c(C(=O)Nc2ccncc2)sc2nc3c(cc12)C(O)CCC3` (stereo not given), the growth is 98.7%.

On to `CN(C)c1ccc(-c2c(C#N)c(N)nn2C(=O)c2ccc(NC(=O)c3ccccn3)cc2)cc1`, for which the growth was 98.3%.

For `N#Cc1nc(-c2ccc(F)cc2)oc1S(=O)(=O)N1CCOCC1`, the growth was 63.1%.

With `O=C(/C=C/c1cccc(Cl)c1)c1cccc(OCCCOc2cccc(C(=O)/C=C/c3cccc(Cl)c3)c2)c1`, the growth was 98.2%.

Turning to `C=C1C(=O)O[C@H]2[C@H]1CC/C(COC(=O)c1cc3ccccc3s1)=C\CC[C@@]1(C)O[C@@H]21`, the growth was -12% (active).

`COc1ccc(-c2cc(-c3cccnc3)nc3sc4c(=O)[nH]c(-c5ccc(Cl)cc5)nc4c23)cc1OC`: the growth was 92.2%.

In the case of `COc1ccc(C2CC(c3ccc(Nc4nc(Nc5ccccc5)nc(Nc5ccccc5)n4)cc3)=NN2C(C)=O)cc1` (stereo not given), the growth is 83%.

Turning to `CC1=NC2=Nn3c(c4cnn(-c5ccccc5)c4n/c3=N\N)NN2C(c2ccccc2)=C1`, the growth is 101%.

Take `NC(=O)c1c(NC(=O)c2ccc3ccccc3c2)sc2c1CCC(=O)C2`: the growth is 46.1%.

As to `Cc1ccc(-c2nc(N3CCCNCC3)c3oc(-c4ccccc4)nc3n2)cc1`, the growth is -44.1% (active).

Consider `CC(=O)Oc1ccc(C)cc1C`, for which the growth was 110%.

As to `CCCCCC(/C=N\NC(=S)N/N=C/C(=C/c1ccccc1)CCCCC)=C\c1ccccc1`, the growth was 64.4%.

`CCN1C(=S)N(c2ccccc2)C2C1NN=c1s/c(=C3\C(=O)N(C(C)C)c4ccccc43)c(=O)n12` (stereo not given): the growth is 54.1%.

For `Cc1ccc(C(=O)c2ccc(CC(=O)N/N=C/c3ccccc3O)n2C)cc1`, the growth was 79%.

As for `C[PH+](c1nc2ccccc2nc1[PH+](C)C(C)(C)C)C(C)(C)C.C[PH+](c1nc2ccccc2nc1[PH+](C)C(C)(C)C)C(C)(C)C.[Au+].[Cl-]` (stereo not given), the growth was -54.3% (active).

Regarding `COc1ccc(CNc2c3ccccc3nc3ccccc23)cc1`, the growth is 27.7%.

As to `Cc1cc(N2CCCCC2)cc(C)c1-c1csc(NC(=O)c2ccncc2)n1`, the growth is 51.2%.

As to `O=C(Nc1nc2ccccc2s1)c1ccc(F)cc1`, the growth was 109%.

`Cc1ccc2c(c1)=C/C(=C\c1cc(-c3ccccc3)oc1O)C(=O)N=2`: the growth is 104%.

Turning to `Nc1ncnc2c1C(c1ccc(Br)cc1)c1sc3c(F)cccc3c1O2` (stereo not given), the growth is 101%.

Regarding `COc1ccc(OC)c(-c2nc(SCC(=O)c3ccc(C#N)cc3)[nH]c(=O)c2C#N)c1`, the growth was 99.3%.

Regarding `CN1CCc2nc3sc(C(N)=O)c(N)c3c(-c3cccs3)c2C1`, the growth was 22.2%.

With `O=C1C(Cl)=C(Nc2ccc(S(=O)(=O)N3CCOCC3)cc2)C(=O)c2ccccc21`, the growth is 70%.

On to `C=C(C)[C@@H]1CC[C@]2(C(=O)O)CC[C@]3(C)[C@H](CC[C@@H]4[C@@]5(C)CCC(NC(=O)c6cccc(OC(C)=O)c6OC(C)=O)C(C)(C)[C@@H]5CC[C@]43C)[C@@H]12` (stereo not given in full), for which the growth is 10.7%.

With `CCCC/C=C/[C@@H]1C[C@H]1CCO`, the growth was 100%.

For `COc1ccc(C(=O)Nc2cccc(-c3cc(=O)c4c(OC)c(OC)c(OC)cc4o3)c2)cc1`, the growth was 57.9%.

Consider `O=C(Nc1cccc(-c2ccc(Cl)c(C(F)(F)F)c2)c1)C1CCN(Cc2cccc3cccnc23)CC1`, for which the growth was -38.3% (active).

As for `CC(C)C1=NOC(=O)C1=Cc1cn(-c2ccccc2)nc1-c1ccc(F)cc1`, the growth is 60.2%.

Take `COc1cc(C2CC(c3ccc(Nc4nc(Nc5ccc(Cl)cc5)nc(Nc5ccc(Cl)cc5)n4)cc3)=NN2C(C)=O)cc(OC)c1OC` (stereo not given): the growth was 107%.

As for `C=CCc1c(O)c(C(=O)/C=C/c2ccccc2)c(OC)c2ccoc12`, the growth was 29.6%.

As to `CN(C)c1ccc(C(=O)OCCCCCCl)cc1`, the growth was 106%.

Take `CC(C)=CCCC(C)c1ccc(C)c2c1OCN(CCCCCO)C2` (stereo not given): the growth was 90.1%.

As to `C1CN(SSN2CCOCC2)CCO1`, the growth was -25.2% [100 µM] (active).

Turning to `CCO/C=N/C1=C(C#N)C(c2ccc(Cl)cc2)c2sc3c(F)cccc3c2O1` (stereo not given), the growth was 77.8%.

With `COC1=CC(c2ccc[nH]2)=N/C1=C\c1[nH]c(C)c(CC(=O)NCc2ccccc2)c1C`, the growth is 19.4%.

On to `CS(=O)(=O)c1ccc(-c2cnn3ccc(-c4cccc(S(=O)(=O)C5CC5)c4)nc23)cc1`, for which the growth was 43.7%.

Take `O=C(N/N=C/c1c(Cl)cccc1Cl)c1cccnc1Nc1cccc(C(F)(F)F)c1`: the growth was 49.4%.

On to `COc1ccc(Nc2ncc(Br)c(NCCCNC(=O)C3CCCC3)n2)cc1`, for which the growth is 36.7%.

With `O=C(Nc1ccc(OS(=O)(=O)c2ccc(F)cc2)cc1)C1CCCCCC1`, the growth was 93.2%.

Regarding `Cc1cccc(/C=C2\CN(C(=O)OC(C)(C)C)C/C(=C\c3cccc(C)c3)C2=O)c1`, the growth was 85.4%.
